Records with an inconclusive call do not appear. Entries that show only a call come without a potency. Calls of active or inactive are those of the source. The call rests on the fitted dose curve; in most records, active means well fitted inhibition curve with a large enough effect; inconclusive means small, poorly fitted or top-dose-only effect; inactive means no such curve, though single readings can be large or run the other way.
experiment: Primary qHTS for inhibitors of nuclear receptor binding SET domain protein 2 (NSD2) in an RCH-ACV wild type WT cells (2C) (AID 1645877); settings: RCH-ACV (leukaemia line) NSD2 WT (2C) viability, CellTiter-Glo, 72 h; series mostly up to 44.9 µM; further: nearly all actives have a fitted effect of over 70% in size
Potency means the concentration at half of the fitted maximal effect.

Row | SMILES | Potency
1 | CN1[C@H]2C[C@H](OC(=O)[C@H](CO)c3ccccc3)C[C@@H]1[C@@H](O)C2 | inactive
2 | COc1c(C(C)C)cc2c(c1O)[C@@]1(C(=O)O)CCCC(C)(C)C1CC2 (stereo partly drawn) | inactive
3 | CC(=O)O[C@H]1C[C@@H](OC(C)=O)C(C)(C)C2C[C@@H](O)[C@]3(C)C(CC[C@@]4(C)[C@H](C5=CC(=O)OC5O)C[C@H]5O[C@]543)[C@]21C (stereo partly drawn) | inactive
4 | COCC1OC(=O)c2coc3c2C1(C)C1=C(C3=O)C2CCC(=O)C2(C)CC1O (stereo not drawn) | inactive
5 | CO[C@H]1[C@H](O)[C@H](O[C@H]2CC[C@]3(C)C4CC[C@]5(C)[C@H](C6=CC(=O)OC6)CC[C@]5(O)C4CC[C@@H]3C2)O[C@@H](C)[C@@H]1O (stereo partly drawn) | 28.2 nM (active)
6 | COc1cc2c(cc1OC)[C@@]13CCN4CC5=CCO[C@H]6CC(=O)N2[C@H]1[C@H]6[C@H]5C[C@H]43 | inactive
7 | C[C@H]1C(=O)O[C@H]2[C@H](O)[C@]34C5OC(=O)[C@]3(O[C@@H]3OC(=O)[C@H](O)C34[C@H](C(C)(C)C)[C@H]5O)C12O (stereo partly drawn) | inactive
8 | CN1C(=O)c2ccccc2NC(=O)C1Cc1ccccc1 (stereo not drawn) | inactive
